Here are results for eight compounds from PubChem BioAssay.

Each structure is given as a SMILES string. Calls of active or inactive are those of the source. Unless noted, no rule for the calls is given here.

Experiment [1] relates to Wnt5a (protein binding on small-molecule microarray). Briefly: small molecules binding Wnt5a protein – biophysical, small-molecule microarray, 635/667 nm fluorescence, primary screen (AID 1142).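 Also: fluorescence read at 667 nm with signal to noise per printed feature.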 The note with it: 635 nm fluorescence, higher = more signal.
The nature of experiment [2]: ATP-based viability of Huh7 replicon cells – cell-based, CellTiter-Glo luminescence, basal, 48 h, cytotoxicity control for HCV replication inhibitor project, primary screen (AID 1143).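 Also: Huh7 hepatoma cells carrying a hepatitis C replication reporter with no stimulus; test concentration not given here.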 The settings on record: higher = more signal, called active from +8 up or from −8 down. For orientation: In antiviral work, replicon cells carry a viral genome segment that copies itself.

The nature of experiment [3]: Pseudomonas biofilm growth suppression – PAO1 strain, BacTiter-Glo luminescence, LB-PBS, primary screen (AID 1144). The note with it: P. aeruginosa PAO1 biofilm, 12 h, higher = more signal.
A short description of experiment [4]: basal CRE-LacZ reporter activity in PC12 – cell-based, unstimulated, primary screen (AID 1145). The settings on record: no forskolin, luminescence, 4.5 h, higher = more signal, called active from +8 up or from −8 down.
Experiment [5] can be described thus: forskolin-driven CRE-LacZ activity in PC12 – cell-based, CRE-LacZ reporter, forskolin-stimulated, primary screen (AID 1146).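 Also: PC12 cells with 6xCRE LacZ reporter stimulated by forskolin 10 µM; beta-galactosidase reporter signal reflecting CREB driven transcription.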 The settings on record: luminescence, 4.5 h, higher = more signal, called active from +8 up or from −8 down.
Experiment [6] addresses Streptavidin (Streptomyces avidinii) (UniProt P22629). Briefly: compounds binding control protein streptavidin – biophysical, small-molecule microarray, 635/667 nm fluorescence, artefact control for SMM compound annotation, primary screen (AID 1147).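 Also: signal reflects streptavidin binding to arrayed compounds as a control protein.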 The settings on record: higher = more signal.
A short description of experiment [7]: probe aInhba binding on compound microarray – biochemical, small-molecule microarray, 635/667 nm fluorescence, primary screen (AID 1148).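 Also: score merges 667nm spot fluorescence with signal-to-noise for antibody binding to printed compounds.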 The note with it: higher = more signal.
The target in experiment [8] is Torsin-1A (Homo sapiens) (UniProt O14656). Description: TOR1A wild-type binding on microarray – cell lysate, small-molecule microarray, lysate, 635/667 nm, primary screen (AID 1149). The settings on record: COS7 hTOR1A-WT lysate, 635 nm fluorescence, higher = more signal.
The target is the same in experiment [9]. Briefly: torsin A mutant lysate binding on microarrays – cell lysate, small-molecule microarray, COS7 lysate, 635/667 nm fluorescence, primary screen (AID 1150).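 Also: score pools 667 nm emission and signal to noise measuring lysate protein binding.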 The note with it: COS7 hTOR1A mutant lysate, 635 nm fluorescence, higher = more signal.
Experiment [10] deals with Sonic hedgehog protein (Shh). Description: Sonic hedgehog microarray binding compounds – biochemical, small-molecule microarray, 635/667 nm fluorescence, primary screen (AID 1151).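 Also: Shh protein binding to compounds spotted on small-molecule microarray slides; score combines spot fluorescence intensity with signal-to-noise across triplicate slides.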 The note with it: 635 nm fluorescence, higher = more signal.
Experiment [11] can be described thus: optical density shifts of acrAB sulA E. coli – strain DRC41, OD650, 48 h, E. coli filamentation inducer project, primary screen (AID 1152).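 Also: E. coli MC1000 strain DRC41 lacking acrAB efflux pump and sulA.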 The note with it: higher = more signal, called active from +8 up or from −8 down.
A short description of experiment [12]: probe aLefty1 binding on compound microarray – biochemical, small-molecule microarray, 635/667 nm fluorescence, primary screen (AID 1153).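 Also: score merges spot fluorescence with signal-to-noise ratio from the scanned slide images.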 The settings on record: higher = more signal.
The nature of experiment [13]: plasmodial surface anion channel blockers, osmotic lysis – cell-based, P. falciparum Indochina, OD700, 1 h, primary screen (AID 1154). The settings on record: P. falciparum Indochina infected RBC osmotic lysis, higher = more signal, called active from +8 up or from −8 down.
Experiment [14] can be described thus: plasmodial surface anion channel blockers, osmotic lysis – cell-based, P. falciparum Indochina, OD700, 2 h, primary screen (AID 1155).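 Also: lysis reports solute entry through the parasite surface anion channel PSAC.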 The note with it: P. falciparum Indochina infected erythrocytes, higher = more signal, called active from +8 up or from −8 down.
Experiment [15] is described as follows: changes in parasitized red cell lysis, either direction – P. falciparum Indochina, OD700, 3 h, PSAC antagonist project, primary screen (AID 1156). The settings on record: P. falciparum-infected erythrocytes, osmotic lysis, higher = more signal, called active from +8 up or from −8 down.
The nature of experiment [16]: plasmodial surface anion channel blockers, osmotic lysis – cell-based, P. falciparum Indochina, OD700, 18 h, primary screen (AID 1157). The note with it: P. falciparum Indochina infected erythrocytes, osmotic lysis OD700, 18 h; higher = more signal, called active from +8 up or from −8 down.
Experiment [17] can be described thus: S6 kinase pathway phospho-S6 level changes – cell-based, A549, cytoblot, luminescence, serum-stimulated, primary screen (AID 1158).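 Also: serum-stimulated A549 lung adenocarcinoma cells; signal is phosphorylated S6 detected by cytoblot immunostaining with HRP secondary.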 The settings on record: 5 h, higher = more signal.
Experiment [18] has as its target NADPH oxidase 2 (Homo sapiens) (UniProt P04839). Description: compounds shifting NOX2 Amplex Red fluorescence – cell-based, HEK293-NOX2, PMA-stimulated, NOX inhibitor project, primary screen (AID 1159). Also: test concentration not given here. The note with it: 45 min, higher = more signal, called active from +8 up or from −8 down.
The target of experiment [19] is NADPH oxidase 4 (Homo sapiens) (UniProt Q9NPH5). Briefly: compounds shifting NOX4 Amplex Red fluorescence – cell-based, HEK293-NOX4, tetracycline-induced, NOX inhibitor project, primary screen (AID 1160). The settings on record: HEK293-NOX4, Amplex Red H2O2 fluorescence, 45 min; higher = more signal, called active from +8 up or from −8 down.
The target in experiment [20] is NADPH oxidase 5 (Homo sapiens) (UniProt Q96PH1). Description: compounds shifting NOX5 Amplex Red fluorescence – cell-based, HEK293-NOX5, NOX inhibitor project, primary screen (AID 1161). The settings on record: HEK293-NOX5, ionomycin, 45 min, higher = more signal.
Sequence of NADPH oxidase 5 (Homo sapiens) (Q96PH1 whole entry, looked up): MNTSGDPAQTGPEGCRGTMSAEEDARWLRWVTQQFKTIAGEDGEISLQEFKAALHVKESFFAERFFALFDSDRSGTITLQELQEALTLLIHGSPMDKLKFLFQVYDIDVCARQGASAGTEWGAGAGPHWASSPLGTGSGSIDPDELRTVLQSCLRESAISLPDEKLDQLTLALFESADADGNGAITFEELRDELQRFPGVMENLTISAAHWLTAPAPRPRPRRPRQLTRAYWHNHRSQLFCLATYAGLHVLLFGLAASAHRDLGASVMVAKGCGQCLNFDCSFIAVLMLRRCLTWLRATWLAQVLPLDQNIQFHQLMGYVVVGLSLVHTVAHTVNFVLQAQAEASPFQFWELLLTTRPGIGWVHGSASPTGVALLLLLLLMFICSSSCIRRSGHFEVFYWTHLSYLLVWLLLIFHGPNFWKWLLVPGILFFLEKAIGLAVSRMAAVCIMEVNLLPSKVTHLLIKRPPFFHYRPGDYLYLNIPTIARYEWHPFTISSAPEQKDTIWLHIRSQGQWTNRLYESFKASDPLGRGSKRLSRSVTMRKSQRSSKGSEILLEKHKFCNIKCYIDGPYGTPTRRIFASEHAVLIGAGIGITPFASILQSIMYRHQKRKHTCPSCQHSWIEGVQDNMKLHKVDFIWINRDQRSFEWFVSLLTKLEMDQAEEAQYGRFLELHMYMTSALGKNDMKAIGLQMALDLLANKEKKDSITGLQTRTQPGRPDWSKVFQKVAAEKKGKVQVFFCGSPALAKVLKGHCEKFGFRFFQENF

Sequence of Torsin-1A (Homo sapiens) (O14656 whole entry, looked up): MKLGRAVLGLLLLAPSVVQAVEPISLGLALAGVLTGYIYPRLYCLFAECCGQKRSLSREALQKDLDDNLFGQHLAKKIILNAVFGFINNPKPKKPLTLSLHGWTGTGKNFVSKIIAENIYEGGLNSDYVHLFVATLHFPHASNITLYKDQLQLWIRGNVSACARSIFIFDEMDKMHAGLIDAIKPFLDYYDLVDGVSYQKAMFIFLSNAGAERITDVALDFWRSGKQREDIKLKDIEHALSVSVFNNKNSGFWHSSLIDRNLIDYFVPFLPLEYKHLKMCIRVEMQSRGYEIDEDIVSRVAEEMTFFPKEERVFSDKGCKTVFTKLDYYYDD
Sequence of NADPH oxidase 4 (Homo sapiens) (Q9NPH5 whole entry, looked up): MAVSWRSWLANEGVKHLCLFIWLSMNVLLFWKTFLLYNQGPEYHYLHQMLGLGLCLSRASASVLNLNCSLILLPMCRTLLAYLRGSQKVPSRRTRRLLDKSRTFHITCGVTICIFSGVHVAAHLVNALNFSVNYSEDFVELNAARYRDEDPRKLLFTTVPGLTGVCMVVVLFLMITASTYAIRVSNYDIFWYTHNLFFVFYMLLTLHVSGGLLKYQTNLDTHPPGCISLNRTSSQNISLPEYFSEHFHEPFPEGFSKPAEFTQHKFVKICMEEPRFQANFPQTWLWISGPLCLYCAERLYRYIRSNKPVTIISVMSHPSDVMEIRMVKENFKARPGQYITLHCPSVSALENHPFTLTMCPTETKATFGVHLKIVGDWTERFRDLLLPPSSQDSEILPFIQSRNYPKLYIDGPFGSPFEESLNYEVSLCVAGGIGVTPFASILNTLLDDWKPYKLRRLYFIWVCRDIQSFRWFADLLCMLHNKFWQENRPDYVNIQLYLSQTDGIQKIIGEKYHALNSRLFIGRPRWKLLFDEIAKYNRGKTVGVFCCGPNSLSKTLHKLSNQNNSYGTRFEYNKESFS
Sequence of Streptavidin (Streptomyces avidinii) (P22629 whole entry, looked up): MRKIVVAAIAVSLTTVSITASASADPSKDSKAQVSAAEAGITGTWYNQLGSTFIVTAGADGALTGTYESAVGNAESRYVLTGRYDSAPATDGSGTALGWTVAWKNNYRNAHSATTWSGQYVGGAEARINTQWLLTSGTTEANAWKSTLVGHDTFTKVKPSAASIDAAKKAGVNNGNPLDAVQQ
Sequence of NADPH oxidase 2 (Homo sapiens) (P04839 whole entry, looked up): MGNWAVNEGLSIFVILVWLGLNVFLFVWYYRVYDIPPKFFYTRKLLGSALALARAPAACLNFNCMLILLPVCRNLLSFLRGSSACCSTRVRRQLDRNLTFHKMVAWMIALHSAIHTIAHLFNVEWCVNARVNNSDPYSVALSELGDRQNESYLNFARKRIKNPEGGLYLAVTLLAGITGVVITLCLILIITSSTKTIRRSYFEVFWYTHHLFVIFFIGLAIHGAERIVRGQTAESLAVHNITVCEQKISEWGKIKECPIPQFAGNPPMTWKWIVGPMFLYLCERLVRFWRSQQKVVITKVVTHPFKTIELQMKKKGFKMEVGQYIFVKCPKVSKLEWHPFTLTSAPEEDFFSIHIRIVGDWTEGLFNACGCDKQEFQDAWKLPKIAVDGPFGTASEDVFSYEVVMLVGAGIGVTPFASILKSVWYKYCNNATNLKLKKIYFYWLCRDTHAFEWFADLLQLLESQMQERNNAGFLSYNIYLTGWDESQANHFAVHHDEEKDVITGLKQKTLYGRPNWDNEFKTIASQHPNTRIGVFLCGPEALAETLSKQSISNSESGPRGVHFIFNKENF

Consider `C=CC[C@]1(C(=O)O)N=C(c2ccc(OCCCO)cc2)O[C@H]1c1ccccc1N=[N+]=[N-]`, for which the composite z-score is 0.477 in experiment [1]; 1.27 in experiment [6]; -0.026 in [7]; 0.0545 in experiment [8]; 0.125 in experiment [9]; -0.373 in [10]. The composite z-score in experiment [12] amounted to 0.0299. Also, the z-score in experiment [2] is -0.426 (inactive); in experiment [3] it was 1.09 (inactive); in experiment [4], 0.629 (inactive); in [5] it was -1.32 (inactive); in experiment [11], 1.76 (inactive); in [13], 32.9 (active). Further, the z-score in experiment [14] was 29.4 (active); in experiment [15], 3.38 (inactive); in [16], 9.45 (active); in experiment [17], 0.883; in experiment [18] it was -1.53 (inactive); in experiment [19] it was 0.823 (inactive). The z-score in experiment [20] was -0.199.
`C=C(CCCC)/C(=C/C[C@@H](OC(=O)c1ccncc1)c1ccc(CO)o1)c1cnc2ccccc2c1`: the composite z-score was 0.209 in [1]; 1.39 in [6]; 0.461 in experiment [7]; 1.42 in [8]; 1.07 in experiment [9]; 2.18 in experiment [10]. The compound further registered a composite z-score in experiment [12] of 0.569. The z-score in [2] was -1.47 (inactive); in experiment [3] it was -1.26 (inactive); in experiment [4] it was 2.38 (inactive); in [5], 0.176 (inactive); in [11] it was 0.583 (inactive); in experiment [13] it was 7.06 (inactive). The z-score was 0.843 (inactive) in experiment [14]; 1.17 (inactive) in experiment [15]; 0.0867 (inactive) in [16]; -0.349 in experiment [17]; 0.194 (inactive) in experiment [18]; -0.546 (inactive) in [19]. Besides, in experiment [20], the z-score was -0.634.
With `C=C(CCCC)/C(=C/C[C@H](OC(=O)c1ccncc1)c1cccc(OCCO)c1)c1cc(C(=O)OC)ccc1OC`, the composite z-score was 0.84 in experiment [1]; 0.396 in experiment [6]; -0.0695 in experiment [7]; 0.349 in experiment [8]; 0.458 in experiment [9]; 1.61 in [10]. This compound returned a composite z-score in experiment [12] of 0.0406. For the same compound, the z-score is -5.25 (inactive) in experiment [2]; -0.536 (inactive) in experiment [3]; 6.81 (inactive) in experiment [4]; -0.802 (inactive) in experiment [5]; 1.93 (inactive) in experiment [11]; 21.6 (active) in experiment [13]. The z-score in experiment [14] was 3.75 (inactive); in experiment [15] it was 1.61 (inactive); in experiment [16], -0.403 (inactive); in [17], 1.21; in experiment [18], -3.36 (inactive); in experiment [19], -1.72 (inactive). Moreover, in experiment [20], the z-score is -2.92.
For the compound `C#CCNC(/C=C/c1ccccc1)CO` (stereo not drawn), the composite z-score is -0.0285 in experiment [1]; -0.114 in [6]; -0.0846 in [7]; 0.304 in [8]; 0.443 in [9]; 0.448 in [10]. For the same compound, the composite z-score in [12] is -0.252. Further, the z-score was 0.171 (inactive) in experiment [2]; -0.558 (inactive) in experiment [3]; -0.237 (inactive) in experiment [4]; 1.39 (inactive) in experiment [5]; -0.759 (inactive) in experiment [11]; -0.181 (inactive) in experiment [13]. The z-score was 0.36 (inactive) in [14]; 0.286 (inactive) in experiment [15]; 0.0834 (inactive) in [16]; 0.168 in experiment [17]; -0.867 (inactive) in experiment [18]; 0.813 (inactive) in experiment [19]. Further, in [20], the z-score was -0.548.
On to `CC(C)NC(=O)[C@@]1(Cc2ccccc2I)c2ccccc2C(=O)N(C2CCCCC2)[C@H]1c1ccc(CO)cc1`, for which the composite z-score in experiment [1] was 0.345; in experiment [6], 0.999; in [7] it was 0.122; in experiment [8], 0.457; in [9], 0.559; in [10] it was 0.28. Also, the composite z-score in [12] is 0.149. Besides, the z-score in [2] is -3.83 (inactive); in experiment [3], -1.09 (inactive); in experiment [4] it was 0.531 (inactive); in experiment [5], 0.24 (inactive); in [11], 0.151 (inactive); in [13] it was 7.99 (inactive). Further, the z-score in experiment [14] is 1.13 (inactive); in [15], 3.67 (inactive); in experiment [16], 1.28 (inactive); in [17], 0.274; in [18], 0.988 (inactive); in [19] it was -1.77 (inactive). In addition, the z-score in experiment [20] is -1.42.
Take `O=C1OCCC/C=C\[C@H]2OC34C=CCN(CCN5CCOCC5)C(=O)[C@H]3N(CCCCCO)C(=O)[C@@H]4C12` (stereo partly drawn): the composite z-score in experiment [1] is -0.498; in [6] it was -0.293; in [7], 0.202; in experiment [8] it was -1.01; in experiment [9], -0.649; in [10], 0.392. In addition, in experiment [12], the composite z-score was -0.0984. Further, the z-score is 0.305 (inactive) in experiment [2]; 1.67 (inactive) in experiment [3]; 0.597 (inactive) in experiment [4]; 0.515 (inactive) in experiment [5]; -0.938 (inactive) in experiment [11]; 1.07 (inactive) in [13]. The z-score in experiment [14] is -0.314 (inactive); in experiment [15], -0.566 (inactive); in [16] it was -0.525 (inactive); in experiment [17] it was -0.768; in experiment [18], 0.796 (inactive); in experiment [19], -0.109 (inactive). Moreover, the z-score in [20] worked out at 1.01.
For `CCCNC(=O)[C@@]1(Sc2ccc(C)cc2)CC(=O)N(Cc2ccccc2Cl)[C@@H]1c1ccc(CO)cc1`, the composite z-score in [1] was found to be 0.222; in [6], 0.124; in experiment [7], 0.0925; in experiment [8], 0.369; in experiment [9], 0.17; in [10], 1.86. The compound also came in with a composite z-score in experiment [12] of 0.369. The z-score in experiment [2] is -6.06 (inactive); in experiment [4], 0.443 (inactive); in experiment [5] it was -1.43 (inactive); in [11] it was 2.06 (inactive); in [13], 3.09 (inactive); in experiment [14], -0.114 (inactive). Also, the z-score in [15] is -1.35 (inactive); in [16], -0.772 (inactive); in experiment [17] it was 3.71; in experiment [18] it was -0.773 (inactive); in experiment [19] it was -0.99 (inactive); in [20], -0.176.
Take `C=CCN1C(=O)[C@@]2(O[C@@H](CCn3cc([C@H](O)c4ccccc4)nn3)[C@H]([Si](C)(C)c3ccc(OC)cc3)[C@H]2C)c2cc(N3CCOC3=O)ccc21`: the composite z-score in experiment [1] was -0.0882; in [6] it was -0.349; in experiment [7], -0.157; in [8] it was 0.0712; in experiment [9], 0.557; in [10], 0.185. The composite z-score in experiment [12] is -0.139. Moreover, the z-score in [2] was -6.15 (inactive); in experiment [4], 8.19 (active); in experiment [5], -1.73 (inactive); in [11], 1.77 (inactive); in experiment [13], 6.55 (inactive); in experiment [14], 0.569 (inactive). Besides, the z-score is -0.0434 (inactive) in [15]; -0.233 (inactive) in experiment [16]; 1.67 in experiment [17]; -0.379 (inactive) in experiment [18]; 1.18 (inactive) in [19]; -1.67 in [20].
